Shown are actives, neighbours in structure and some others; about 4.8% of the full set was active somewhere.
HEK293 cAMP cs: counter-screen for TSHR agonists: cAMP increase in parental HEK293; Potency, µM (top dose mostly 57.1 µM), hits mostly activators; 2.5% of 73,000 active; parental HEK293 CNG cAMP sensor, membrane potential fluorescence; further: nearly all actives have a fitted effect of over 55% in size
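Counterscreen for endogenous-receptor signalling: CNG-channel HEK 293 cells report cAMP rise by membrane depolarization. After 60 min dye equilibration with 100 uM RO 20-1724, compounds incubated 30 min before bottom-read fluorescence at 590 nm.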
TSHR agonist: activates the human thyroid stimulating hormone receptor; 0.48% of 73,000 active; Potency, µM (doses to about 57.1 µM), actives largely listed as activators; P16473; HEK293-CNG-TSHR cells (CNG channel as cAMP sensor), membrane potential dye, cAMP; active means well fitted activation curve with a large enough effect in the main read-out, with a control signal flat, not every such curve was filed as active; inconclusive means small, poorly fitted or top-dose-only effect, or a change in a side signal; inactive means no such curve, though single readings can be large or run the other way; reference of the percent scale not stated here;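 further: the control signal comes from parental cells without the receptor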
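HEK 293 cells stably expressing TSHR and a cAMP-gated CNG channel; parental CNG-only cells as counterscreen. Cells preloaded 60 min with membrane potential dye plus 100 uM RO 20-1724, then compound 30 min; fluorescence read at 590 nm.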
Caspase-1 inhib: allosteric or competitive inhibitors of human caspase-1 | P29466 | Caspase-1 enzyme, Ac-WEHD-AFC fluorogenic rate | Potency, µM (top dose mostly 57.5 µM), most hits filed as inhibitors | 0.03% of 75,000 active | AID 900
Casp7 inh: blocks human caspase-7 allosterically or competitively. P55210. recombinant caspase-7, Ac-DEVD-AFC fluorescence rate. Potency, µM (series often up to 57.5 µM), actives largely listed as inhibitors. 0.02% of 75,000 active. AID 889; active means well fitted inhibition curve with a large enough effect in the main read-out, with a control signal flat, not every such curve was filed as active; inconclusive means small, poorly fitted or top-dose-only effect, or a change in a side signal
ERK AVP block: vasopressin-driven ERK pathway inhibition; 0.99% of 72,000 active; Potency, µM (top dose mostly 57.5 µM), hits mostly inhibitors; AID 995; HEK293-V1b, vasopressin-stimulated pERK AlphaScreen; further: nearly all actives have a fitted effect of over 55% in size
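Overnight-seeded V1b-HEK293 cells in 1% FBS got compound, then vasopressin (25 nM final, 5 min, 37C), then lysis buffer. AlphaScreen detection of phospho-ERK; activity normalized to basal and full-stimulation controls.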
15-hLO inh: 15-hLO (ALOX15) enzyme inhibition; P16050; purified 15hLO-1, xylenol orange hydroperoxide absorbance; Potency, µM (series often up to 57.1 µM), actives largely listed as inhibitors; 1.4% of 74,000 active; further: nearly all actives have a fitted effect of over 55% in size
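Purified human 15hLO-1 (40 nM final) in 25 mM Hepes pH 7.5, 0.01% Triton X-100 was preincubated with compound 15 min at room temperature, then reacted 6 min with 50 uM arachidonic acid; hydroperoxide detected by Fe-XO, 573/405 nm absorbance ratio.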
A number is an active result; n = inactive; u = inconclusive; x = no result given; [ ] = remark or other dose. Unless noted, the call rests on the fitted dose curve; in most records, active means well fitted curve in the direction sought with a large enough effect; inconclusive means small, poorly fitted or top-dose-only effect, or another doubt; inactive means no such curve, though single readings can be large; an effect the other way counts as inactive or inconclusive.

SMILES	HEK293 cAMP cs	TSHR agonist	Caspase-1 inhib	Casp7 inh	ERK AVP block	15-hLO inh
Cc1cc(NC(=O)c2ccccc2NS(=O)(=O)c2c(C)c(C)cc(C)c2C)no1	31.6µM	u	n	n	n	n
Nc1ncnc2nc[nH]c12.Nc1ncnc2nc[nH]c12.[Cl][Pt]([Cl])([Cl])[Cl]	n[11.4 µM]	n[11.4 µM]	x	x	x	x
COc1ccc(N2CC(C(=O)Nc3ccc4c(c3)OCO4)CC2=O)cc1 (stereo not given)	n	n	n	n	n	n
N#Cc1ccc(CN2CC[C@@]3(CCCN(C(=O)c4cccc(F)c4)C3)C2)cc1	n	n	n	n	n	n
CC(C)CO/N=C1/C[C@@H](O)[C@@H](O)[C@@H]2[C@@H]3C(=O)N(Cc4ccccc4)C(=O)[C@H]3CC[C@@H]12	n[11.4 µM]	n[11.4 µM]	n[11.5 µM]	n[11.5 µM]	n[11.5 µM]	n[11.4 µM]
COC(=O)C1=C(N)OC2=C(C(=O)CC(C)(C)C2)C1c1cccs1 (stereo not given)	3.16µM	u	n	n	n	n[11.4 µM]
O=C1SC(SCc2ccccc2)=N/C1=C\c1ccco1	u	u	n	n	n	u
CCN1CCN(C(=O)c2cnn3c(C(F)F)cc(-c4ccc(C)cc4)nc23)CC1	16µM	u	n	n	n	n
Cc1cc(C)n(CCc2nc(-c3cc4ccccc4o3)cs2)n1	16µM	u	n	n	u	n
COc1ccc(Oc2nc(C)nc3c2oc2ccccc23)cc1	25.1µM	u	n	n	n	n
Nc1ccn([C@H]2CC[C@@H](CO)O2)c(=O)n1	n	n	n	n	25µM	n
Cc1ccc(N2C(=O)[C@@H]3[C@H](C2=O)C2c4ccccc4C=CN2[C@@H]3C(=O)c2ccco2)c(C)c1 (stereo not given in full)	n	n	13µM	u	n	n
O=C(O)CN(CC(=O)O)CC(=O)O	n	u	n	n	n	n
COc1ccc(-n2ccnc2SCC(=O)Nc2ccccc2)cc1	3.2µM	u	n	n	n	n
COCCn1c(=O)c(-c2ccc(Cl)cc2)nc2cnc(Oc3ccc(OC)cc3)nc21	n	n	u	n	n	n
CC(=O)C1=C(C)NC(SCC(=O)c2cc(Cl)ccc2Cl)=C(C#N)C1c1ccco1 (stereo not given)	n	x	x	u	n	4µM
Cc1ccc(N2C(=O)[C@@H]3[C@H](C2=O)C2c4ccccc4C=CN2[C@@H]3C(=O)c2ccco2)cc1 (stereo not given in full)	n	n	x	u	n	n
O=C(c1ccncc1)N1CCC2(CC1)CN(Cc1cc(C(F)(F)F)cc(C(F)(F)F)c1)C2	n	n	n	n	n	n
CS(=O)(=O)N1CCC[C@@]2(CCN(Cc3nccs3)C2)C1	u	u	n	n	n	n
O=C1c2ccccc2-c2ccc(N(Cc3ccc(Br)cc3)Cc3ccc(Br)cc3)cc21	n[11.4 µM]	n[11.4 µM]	n[11.5 µM]	n[11.5 µM]	4µM	n[11.4 µM]
S=C(c1ccc(N2CCCC2)cc1)N1CCCCC1	n	n	n	n	n	u
COc1ccc(-c2cc(=O)c3ccccc3o2)cc1	x	x	n	n	n	n
CN(c1ccc(OCc2nnc(-c3ccccc3)o2)cc1)S(=O)(=O)c1ccccc1	15.8µM	u	n	n	n	n
Cn1c(=O)c2c(nc(/C=C\c3cccc(Cl)c3)n2C)n(C)c1=O	n	n	n	n	n	n
C=CC(C1=CC(=O)C(OC)=CC1=O)c1ccccc1 (stereo not given)	x	x	n	n	n	3.16µM
SMILES	HEK293 cAMP cs	TSHR agonist	Caspase-1 inhib	Casp7 inh	ERK AVP block	15-hLO inh
Cc1ccc(-n2nnc3c(=O)n(CC(=O)OCc4ccccc4)cnc32)cc1	25µM	u	n	n	x	n
O=C(NCCc1cn2ccccc2n1)c1ccc(Br)o1	n	n	n	n	x	n
CC(C)n1c(C(=O)OCC(=O)NCc2ccc3c(c2)OCO3)cc2occc21	16µM	u	n	n	n	n
COc1cccc(-c2nnc(SCC(=O)OC(C)C)n2N)c1	n	12.6µM	n	n	n	n
CCC(C)(C)NC(=O)C(c1cccn1C)N(C(=O)Cn1nnc2ccccc21)c1ccccc1OC (stereo not given)	u	u	n	n	n	n
COC(=O)c1oc2ccc(Br)cc2c1-n1cccc1	32µM	u	n	n	n	n
CN1CCN(c2ncc3nc(CCc4ccccc4)c(=O)n(CCC#N)c3n2)CC1	u	u	u	u	n	n
CCn1c(SC(=O)NC2CCCCC2)nnc1-c1cccs1	n	n	n	n	n	n
O=C(Nc1nc2c(ccc3ccccc32)s1)c1ccco1	n	n	n	n	12.6µM	u
COC(=O)C1=C(N)Oc2cc(C)n(CCN3CCOCC3)c(=O)c2C1c1cccnc1 (stereo not given)	n	n	n	n	n	n
O=C(O)c1cnc2ccccc2n1	n	n	n	n	n	20µM
C[C@H](CCC(=O)NN)[C@@H]1CC[C@@H]2[C@H]3CC[C@H]4C[C@@H](O)CC[C@@]4(C)[C@@H]3CC[C@]21C	n[11.4 µM]	n[11.4 µM]	n[11.5 µM]	n[11.5 µM]	n[11.5 µM]	n[11.4 µM]
c1ccc(CNc2ncnc3ccc(-c4ccoc4)cc23)cc1	n	n	n	n	n	n
COc1ccc(-c2cc(C(=O)N3CCN(c4ccccn4)CC3)c3ccccc3n2)cc1	n	x	n	n	10µM	n
Cc1ccc(-c2cc(C(F)F)n3ncc(C(=O)N4CCN(c5ccccn5)CC4)c3n2)cc1	32µM	u	u	u	n	n
CCCn1c(C)nc2c(N(CCOC)CCOC)nc(C)nc21	n	n	n	n	n	n
Cc1cnc(CNc2ccnc(-c3ccccc3Cl)n2)cn1	n	n	n	n	n	n
O=C(CSc1nnc(-c2ccccn2)n1Cc1ccco1)c1ccc(Cl)cc1	25µM	u	n	n	n	n
COc1ccccc1CN1CC[C@@]2(CCCN(C(=O)c3ccncc3)C2)C1	n	n	n	n	n	n
C=CC(C1=CC(=O)C(OC)=CC1=O)c1ccc(OC)cc1 (stereo not given)	x	x	n	n	n	7.94µM
c1nc(N2CCC3(CC2)OCCO3)c2c3c(sc2n1)CCCC3	u	u	n	n	31.6µM	n
CC(C)(C)c1csc(NC(=O)c2ccc(Cl)s2)n1	n	n	n	n	n	n
Cn1cccc1C(=O)N1CCC[C@@]2(CCN(Cc3cc(C(F)(F)F)cc(C(F)(F)F)c3)C2)C1	12.6µM	u	n	n	n	n
Cc1ccc(-n2ncc3c(=O)n(CC(=O)OCc4ccccc4)cnc32)cc1	25µM	u	n	n	n	n
